This is an account of results in ChEMBL document CHEMBL3988442, “University of Dundee, Small-Polar-MMV Screening Library” (2021).

In all, about 48,000 compounds went through this assay and about 13,000 (27%) showed an effect of 50% or more. This is one part of the list.

For the experiment, the system named is Wolbachia pipientis. The experiment can be described thus: Anti-Wolbachia Cell-Based Screen. It counts as functional. Further details: scale not given: in the data most compounds retested in dose-response had high values. The conditions noted are these: 5 µM.
As to `O=C(C[S+]([O-])Cc1ccccc1F)N1CCc2sccc2C1` (configuration not stated), the “Percent Effect” value is on record as 15.13%.

Turning to `CC(C)Oc1cccc(C(O)CNC(=O)NCc2cccs2)c1` (configuration not stated), the “Percent Effect” value is recorded as -2.917%.

Take `Cc1ccc(-c2nnc(CN3CCCC(O)(CO)CC3)o2)n1C` (configuration not stated): the “Percent Effect” value is -4.067%.

`CC(Nc1ncnc2c1CCNC2)c1ccc(C(C)(C)C)cc1` (configuration not stated): the “Percent Effect” value stood at 30.56%.

For `COc1cc(C(C)=O)ccc1OCC(=O)N(C)Cc1cnn(C)c1`, the “Percent Effect” value was -3.043%.

Take `CCC(CC)NC(=O)c1cccnc1-n1cccn1`: the “Percent Effect” value is listed as 10.93%.

As for `CCCC1CN(CCOC)C(=O)c2cccnc2O1` (configuration not stated), the “Percent Effect” value came to 110.6%.

For `CC(C)c1noc(C(C)N2CCN(Cc3noc(C(C)(C)C)n3)CC2)n1` (configuration not stated), the “Percent Effect” value was determined as 117.7%.

With `CCN1CCN(C(=O)c2ccnc(N(C)C)c2)CC1`, the “Percent Effect” value is -10.63%.

Regarding `CNc1snc(C)c1C(=O)N1CCCC(n2nc(C)cc2C)C1` (configuration not stated), the “Percent Effect” value is reported as -4.797%.

For the molecule `Cc1cc(NCc2cc3n(n2)CCCN(C(=O)C2CCC2)C3)ncn1`, the “Percent Effect” value is reported as 87.84%.

On to `O=C(C1CC1)N1CCC2(CC1)CNCc1ccccc12`, for which the “Percent Effect” value stood at 1.154%.

Consider `CCOCC(O)CN1CCN(C(=O)c2cccnc2OC)CC1` (configuration not stated), for which the “Percent Effect” value is recorded as -8.967%.

`N#Cc1ccc(CN2CCC(CN3CCOCC3)C2)cc1` (configuration not stated): the “Percent Effect” value amounted to 106.9%.

Take `COc1ccccc1C(=O)NC[C@H]1COCc2nc3c(C)cccc3n21`: the “Percent Effect” value is given as -7.945%.

Take `CSC1(CNc2ncc(Br)cn2)CCOCC1`: the “Percent Effect” value is reported as -8.791%.

In the case of `CC(NCc1cnc(C2CCC2)s1)c1cccc(-n2ccnc2)c1` (configuration not stated), the “Percent Effect” value is -10.94%.

Regarding `c1cnnc(N2CCCC2CNc2ncnc3c2CCC3)c1` (configuration not stated), the “Percent Effect” value was 2.71%.

With `CCn1nnc2c1C(COCCN(C)C)CN(Cc1ccco1)C2.O=C(O)C(F)(F)F.O=C(O)C(F)(F)F` (configuration not stated), the “Percent Effect” value was 92.71%.

With `Cc1cc(C2CCC2)nc(N(C)Cc2cnccn2)n1`, the “Percent Effect” value is -5.292%.

Consider `O=C(O)c1cc(S(=O)(=O)Nc2cc(F)ccc2F)cc2c1OCCO2`, for which the “Percent Effect” value was found to be 0.9161%.

In the case of `c1cc(-c2nc3c(c(NCCc4c[nH]cn4)n2)CCNCC3)ccn1`, the “Percent Effect” value is reported as 6.655%.

With `COc1ccc(C(=O)NC2COc3ccccc3C2)cc1OCC(=O)O` (configuration not stated), the “Percent Effect” value is -8.358%.

As for `N#Cc1cc(NC(=O)C2CC=CC2)ccc1N1CCC(O)CC1`, the “Percent Effect” value came to -4.254%.

For the molecule `CS(=O)(=O)NCc1cccc(COC2CCCCC2)c1`, the “Percent Effect” value turned out to be 112.9%.

In the case of `O=C(NCc1csc(Br)c1)c1cnccn1`, the “Percent Effect” value was determined as 122.2%.

Consider `CCS(=O)(=O)N1CCC2(CC1)CC(OCC1CC1)CO2` (configuration not stated), for which the “Percent Effect” value is on record as -14.92%.

As for `O=C(O)C(F)(F)F.O=C(c1cccc(Cl)c1)N1CC[C@H]2[C@H]1CCN2CC1CC1`, the “Percent Effect” value was -19.81%.

Turning to `CC(=O)Nc1ccc(S(=O)(=O)N2CCOC(Cn3ccnc3)C2)cc1` (configuration not stated), the “Percent Effect” value is 127.1%.

On to `c1ccc(-c2nnc(CN3C[C@@H]4CC[C@H](C3)N(CC3CCC3)C4)o2)cc1`, for which the “Percent Effect” value came out at 0.05664%.

Consider `Cc1ccc2c(c1)OC(C)CN2C(=O)c1c[nH]c(C)cc1=O` (configuration not stated), for which the “Percent Effect” value is on record as 100.7%.

With `COCC(=O)N1CCC2(COCc3cnc(-c4ccccc4)nc32)C1` (configuration not stated), the “Percent Effect” value is listed as -5.335%.

As to `COCc1noc(-c2nn(-c3ccc(F)c(F)c3)c3c2CCC3)n1`, the “Percent Effect” value is recorded as -11.94%.

Turning to `Cc1nc(Cn2cc(C#N)c(=O)c3ccccc32)no1`, the “Percent Effect” value was -5.414%.

On to `CSC(CNS(=O)(=O)c1cnn(C)c1)c1cccc(Cl)c1` (configuration not stated), for which the “Percent Effect” value is -0.2397%.

Take `CC(C)(C)OC(=O)NC(C)(C(N)=O)c1cccc(Cl)c1` (configuration not stated): the “Percent Effect” value is on record as 178.1%.

In the case of `Cc1cccnc1CNCC1(O)CCCN(CC2CCCCC2)C1=O` (configuration not stated), the “Percent Effect” value is -7.545%.

As for `O=C(NC1CC1)N1CC[C@H](OCC2CC2)[C@@H]1Cc1cccnc1.O=C(O)C(F)(F)F`, the “Percent Effect” value was -2.258%.

In the case of `O=C(O)[C@H]1C[C@H](C(=O)NC2CC2)CN(Cc2ccc(-c3cc[nH]n3)s2)C1`, the “Percent Effect” value came out at -5.985%.

For `CCN1CCN(c2ccc(CNC(=O)c3c(C)noc3C)cn2)CC1`, the “Percent Effect” value is 9.474%.

Consider `COCCNc1nnc(-c2cnc(C)cn2)s1`, for which the “Percent Effect” value is on record as 149.1%.

`CN(C)C(=O)COc1ccccc1CN1CCOC2(CCCC2)C1`: the “Percent Effect” value is given as 35.78%.

On to `CCOc1ccc(S(=O)(=O)NC(=O)CCC2CCCO2)cc1` (configuration not stated), for which the “Percent Effect” value is listed as 0.3257%.

Take `Cc1ccc(=O)n(CC(=O)N2CCCC(c3nc(C)c(C)s3)C2)n1` (configuration not stated): the “Percent Effect” value is -3.398%.

Turning to `O=c1cc(CN2CCCC2)nc2n1CCCN(CC1CC1)C2`, the “Percent Effect” value is listed as 112.4%.

In the case of `CC(C)c1noc(CCC(=O)NC(C)c2nnc3n2CCCCC3)n1` (configuration not stated), the “Percent Effect” value is -3.569%.

As to `CCOc1ccccc1N1CCN(CC2(O)CCCNC2)CC1` (configuration not stated), the “Percent Effect” value was -13.46%.

`Cn1ccc(CN2CCN(CC3CC3)CC2)cc1=O`: the “Percent Effect” value is given as 107.4%.

As to `OC(COCc1ccccc1Cl)CN1CC(n2cccn2)C1` (configuration not stated), the “Percent Effect” value was -11.39%.

On to `Cc1cccc(NC(=O)N2CCCn3cnc(CN4CCCC4)c3C2)c1.O=C(O)C(F)(F)F`, for which the “Percent Effect” value was -10.04%.

For the molecule `COc1ccc(CNCc2c(C)nc3sc(C)cn23)c(OC)c1OC`, the “Percent Effect” value was 49.47%.

For `CC(C)NC(=O)N1CCc2onc(C(=O)Nc3cccnc3)c2C1.O=C(O)C(F)(F)F`, the “Percent Effect” value was determined as -28.12%.
